Data on four molecules can be found in the supplement of paper PMC9262897, “Low-cost anti-mycobacterial drug discovery using engineered E. coli” (Nature Communications, 2022).

Common to all, as to assay: growth (OD600 after 10 h); higher = more growth (less inhibition)
The subject of experiment [1] is E. coli TESEC Alr+ wild-type control. The following applies: compound 0.1 mM; raw OD600 reference: median of DMSO wells 0.241, cell-free background 0.041. As to the method: (§1)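 TESEC Mtb Alr E. coli, or the Alr+ wild-type control, in 384-well plates with Prestwick library compounds at 0.1 mM and 1% DMSO, across arabinose induction levels of 1E3 to 1E7 nM. Growth is read as OD600 after 10 h at 37 °C in triplicate biological replicates.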

The test system of experiment [2] is E. coli TESEC Mtb Alr. The following applies: compound 0.1 mM. As to the method:
as §1

Another experiment has as its system E. coli TESEC Mtb Asd. As to conditions: compound 0.1 mM. Here is the method:
(§2)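 TESEC E. coli strains in which the native enzyme is deleted and replaced by arabinose-inducible Mtb Asd, DapB, CysH or TrpD, each grown in its selective medium. Strains were screened against the Prestwick library at 0.1 mM and 1% DMSO in 384-well format at low and high arabinose induction. Growth is read as OD600 after 10 h in triplicate.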

A further experiment relates to E. coli TESEC Mtb DapB. As to conditions: compound 0.1 mM. Here is the method:
as §2

Experiment [3] deals with E. coli TESEC Alr+ wild-type control. As to conditions: compound 0.1 mM; raw OD600 reference: median of DMSO wells 0.49, cell-free background 0.052. Here is the method: (§3)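 TESEC Mtb Alr E. coli (ΔaraC ΔtolC ΔentC Δalr ΔdadX, arabinose-inducible Mtb Alr) or the Alr+ wild-type control strain, grown in defined M9-fructose medium without D-alanine in 96-well plates with Prestwick library compounds at 0.1 mM and 1% DMSO. Low Alr induction is 0.1 µM arabinose and high induction is 10 mM arabinose.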

The test system of experiment [4] is E. coli TESEC Mtb Alr. The following applies: compound 0.1 mM. As to the method:
as §3
The source holds these as a separate data set.

[5] abbreviates: arabinose 1000 nM, raw OD600 reference: median of DMSO wells 0.294, cell-free background 0.041.
[6] abbreviates: arabinose 10000 nM, raw OD600 reference: median of DMSO wells 0.264, cell-free background 0.041.
The mark [7] stands for this setting: arabinose 100000 nM, raw OD600 reference: median of DMSO wells 0.201, cell-free background 0.041.
Where [8] appears, read: arabinose 1000000 nM, raw OD600 reference: median of DMSO wells 0.193, cell-free background 0.041.
The mark [9] stands for this setting: arabinose 10000000 nM, raw OD600 reference: median of DMSO wells 0.146, cell-free background 0.041.
Setting [10] is: arabinose induction (level): High, raw OD600 reference: median of DMSO wells 0.331, cell-free background 0.041.
[11] abbreviates: arabinose induction (level): Low, raw OD600 reference: median of DMSO wells 0.417, cell-free background 0.041.
Where [12] appears, read: arabinose induction (level): High, raw OD600 reference: median of DMSO wells […], cell-free background 0.041.
Where [13] appears, read: arabinose induction (level): Low, raw OD600 reference: median of DMSO wells 0.227, cell-free background 0.041.
[14] abbreviates: arabinose 100 nM, raw OD600 reference: median of DMSO wells 0.413, cell-free background 0.052.
Setting [15] is: arabinose 10000000 nM, raw OD600 reference: median of DMSO wells […], cell-free background 0.052.

Each structure is given as a SMILES string. Counter-ions that a name gives are not always drawn. ± gives the standard deviation of the averaged measurements.

On to `CC(CN1c2ccccc2Sc2ccccc21)N(C)C` (configuration not stated) [Promethazine hydrochloride], for which the growth was found to be 0.197 ± 0.0039 in experiment [1]; 0.215 ± 0.013 in the experiment with E. coli TESEC Mtb Alr [2] (setting [5]); 0.2742 ± 0.0025 with E. coli TESEC Mtb Alr [2] (setting [6]); 0.197 ± 0.018 in the experiment with E. coli TESEC Mtb Alr [2] (setting [7]); 0.13 ± 0.0016 with E. coli TESEC Mtb Alr [2] (setting [8]); 0.157 ± 0.004 with E. coli TESEC Mtb Alr [2] (setting [9]). The growth in the experiment on E. coli TESEC Mtb Asd (setting [10]) came out at 0.139 ± 0.0045; with E. coli TESEC Mtb Asd (setting [11]), 0.254 ± 0.021; in the experiment on E. coli TESEC Mtb DapB (setting [12]), 0.221 ± 0.016; with E. coli TESEC Mtb DapB (setting [13]), 0.245 ± 0.012; in experiment [3], 0.456 ± 0.026; with E. coli TESEC Mtb Alr [4] (setting [14]) it was 0.409 ± 0.014. The same molecule had a growth in the experiment on E. coli TESEC Mtb Alr [4] (setting [15]) of 0.334 ± 0.0051.
For `CC(C(=O)O)c1ccc2c(c1)[nH]c1ccc(Cl)cc12` (configuration not stated) [Carprofen], the growth in experiment [1] was 0.0924 ± 0.0058; with E. coli TESEC Mtb Alr [2] (setting [5]) it was 0.116 ± 0.006; in the experiment on E. coli TESEC Mtb Alr [2] (setting [6]), 0.107 ± 0.0066; in the experiment with E. coli TESEC Mtb Alr [2] (setting [7]), 0.1024 ± 0.001; with E. coli TESEC Mtb Alr [2] (setting [8]) it was 0.0781 ± 0.0038; with E. coli TESEC Mtb Alr [2] (setting [9]), 0.111 ± 0.0039. The growth in the experiment with E. coli TESEC Mtb Asd (setting [10]) was determined as 0.171 ± 0.015; in the experiment with E. coli TESEC Mtb Asd (setting [11]), 0.168 ± 0.044; in the experiment on E. coli TESEC Mtb DapB (setting [12]) it was 0.201 ± 0.0073; with E. coli TESEC Mtb DapB (setting [13]), 0.215 ± 0.011; in experiment [3], 0.594 ± 0.029; in the experiment on E. coli TESEC Mtb Alr [4] (setting [14]), 0.409 ± 0.0018. In addition, the growth with E. coli TESEC Mtb Alr [4] (setting [15]) is 0.149 ± 0.025.
`Nc1nc(=O)[nH]cc1F` [Flucytosine]: the growth in experiment [1] worked out at 0.245 ± 0.0069; with E. coli TESEC Mtb Alr [2] (setting [5]), 0.309 ± 0.022; with E. coli TESEC Mtb Alr [2] (setting [6]), 0.243 ± 0.0058; in the experiment on E. coli TESEC Mtb Alr [2] (setting [7]), 0.187 ± 0.011; in the experiment with E. coli TESEC Mtb Alr [2] (setting [8]), 0.175 ± 0.008; in the experiment with E. coli TESEC Mtb Alr [2] (setting [9]), 0.14 ± 0.0027. Besides, the growth was 0.456 ± 0.025 in the experiment with E. coli TESEC Mtb Asd (setting [10]); 0.492 ± 0.026 in the experiment on E. coli TESEC Mtb Asd (setting [11]); 0.21 ± 0.018 with E. coli TESEC Mtb DapB (setting [12]); 0.222 ± 0.016 with E. coli TESEC Mtb DapB (setting [13]); 0.57 ± 0.021 in experiment [3]; 0.411 ± 0.015 in the experiment on E. coli TESEC Mtb Alr [4] (setting [14]). In addition, in the experiment on E. coli TESEC Mtb Alr [4] (setting [15]), the growth is 0.333 ± 0.02.
Consider `Nc1nc(N)c2nc(-c3ccccc3)c(N)nc2n1` [Triamterene], for which the growth in experiment [1] came out at 0.135 ± 0.0027; with E. coli TESEC Mtb Alr [2] (setting [5]) it was 0.146 ± 0.012; in the experiment with E. coli TESEC Mtb Alr [2] (setting [6]), 0.12 ± 0.0045; with E. coli TESEC Mtb Alr [2] (setting [7]), 0.138 ± 0.0069; in the experiment on E. coli TESEC Mtb Alr [2] (setting [8]) it was 0.0711 ± 0.0011; in the experiment with E. coli TESEC Mtb Alr [2] (setting [9]), 0.119 ± 0.0058. Besides, the growth in the experiment on E. coli TESEC Mtb Asd (setting [10]) was 0.235 ± 0.014; with E. coli TESEC Mtb Asd (setting [11]), 0.411 ± 0.015; in the experiment with E. coli TESEC Mtb DapB (setting [12]), 0.165 ± 0.0077; in the experiment with E. coli TESEC Mtb DapB (setting [13]) it was 0.203 ± 0.046; in experiment [3], 0.422 ± 0.0047; in the experiment on E. coli TESEC Mtb Alr [4] (setting [14]) it was 0.416 ± 0.0074. In the experiment on E. coli TESEC Mtb Alr [4] (setting [15]), this molecule yielded a growth of 0.122 ± 0.016.
